Among all 340,000 compounds or so, about 1,300 (0.38%) were called active.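 Rule for the calls: active = maximum activity change below -70%; inconclusive = maximum activity change between -70% and -50%; inactive = maximum activity change above -50%.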 The sample as a whole holds a higher share of actives than the screen did.
Each molecule was assayed against Voltage-gated inwardly rectifying potassium channel KCNH2 (Homo sapiens) (UniProt Q12809) (assay: qHTS for Inhibitors of KCHN2 3.1: Wildtype qHTS). Settings: U2OS, BacMam KCNH2, thallium flux FluxOr; at 1.84 µM; stronger effect = lower value.
Chain of Voltage-gated inwardly rectifying potassium channel KCNH2 (Homo sapiens) (Q12809 whole entry, looked up, canonical isoform): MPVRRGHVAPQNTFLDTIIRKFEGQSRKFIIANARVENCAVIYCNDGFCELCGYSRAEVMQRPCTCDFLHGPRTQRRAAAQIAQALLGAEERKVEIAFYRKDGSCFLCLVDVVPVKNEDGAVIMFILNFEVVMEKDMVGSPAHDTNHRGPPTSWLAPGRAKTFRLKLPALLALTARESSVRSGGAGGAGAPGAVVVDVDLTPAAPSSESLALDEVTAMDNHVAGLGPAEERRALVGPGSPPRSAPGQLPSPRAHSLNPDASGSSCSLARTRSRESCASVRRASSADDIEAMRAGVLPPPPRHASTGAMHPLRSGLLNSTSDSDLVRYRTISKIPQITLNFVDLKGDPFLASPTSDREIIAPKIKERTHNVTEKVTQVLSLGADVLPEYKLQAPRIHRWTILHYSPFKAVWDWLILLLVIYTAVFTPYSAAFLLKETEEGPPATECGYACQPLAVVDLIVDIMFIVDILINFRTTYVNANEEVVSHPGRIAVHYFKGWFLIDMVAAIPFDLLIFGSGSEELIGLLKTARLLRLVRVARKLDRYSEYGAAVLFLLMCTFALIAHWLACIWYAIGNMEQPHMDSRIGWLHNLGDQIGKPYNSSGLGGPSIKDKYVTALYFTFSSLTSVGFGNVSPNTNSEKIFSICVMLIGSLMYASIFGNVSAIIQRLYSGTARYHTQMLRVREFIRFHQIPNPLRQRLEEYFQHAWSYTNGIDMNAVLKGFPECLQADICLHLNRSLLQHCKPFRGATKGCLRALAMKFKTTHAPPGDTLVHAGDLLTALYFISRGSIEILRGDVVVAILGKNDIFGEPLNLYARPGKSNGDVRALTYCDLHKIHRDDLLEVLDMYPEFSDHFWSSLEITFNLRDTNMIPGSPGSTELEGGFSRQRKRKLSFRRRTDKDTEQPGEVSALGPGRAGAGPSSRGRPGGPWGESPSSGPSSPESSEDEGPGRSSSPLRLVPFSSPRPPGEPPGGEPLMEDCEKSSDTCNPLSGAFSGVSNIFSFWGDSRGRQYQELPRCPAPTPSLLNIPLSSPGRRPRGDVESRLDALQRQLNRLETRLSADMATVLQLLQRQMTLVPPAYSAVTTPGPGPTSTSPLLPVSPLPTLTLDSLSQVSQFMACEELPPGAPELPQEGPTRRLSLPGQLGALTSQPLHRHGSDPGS
Text: Many antipsychotic drugs that inhibit the neurotransmitter dopamine also bind to hERG1 channel which might help explain their antipsychotic activity but also produces cardiac side effects. The discovery of the novel KCNH2 3.1 isoform offers a potential new target for the development of antipsychotic drugs without cardiac side effects. This proposal will use a high throughput thallium flux assay developed for KCNH2 to screen compounds that modulate the activity of KCNH2 3.1. The wild type KCNH2 channel will also be screened in parallel to help define the selective modulators of this KCNH2 3.1 potassium channel. The resulting compounds will be validated in electrophysiology experiments. The availability of animal models will allow future testing in vivo for effects on memory and other aspects of animal physiology linked with psychosis. NIH Chemical Genomics Center [NCGC] NIH Molecular Libraries Probe Centers Network [MLPCN] MLPCN Grant: MH096539 Assay Submitter (PI): James Barrow, Johns Hopkins University, Lieber Institute for Brain Development
U2OS cells were resuspended in cell media containing 10% fetal calf serum (FCS) at a concentration of 2 million cells / mL. The solution was treated with the Wild-type virus at 2.03 x 10^8 / mL and allowed to incubate at room temperature in the dark. After 4 hours of incubation, DMEM + 10% fetal bovine serum (FBS) was added to the cell solution. Three microliter was then dispensed into a 1536 tissue culture treated black assay plates which were incubated overnight at 37 C. Two microliter of loading buffer (HBSS + HEPES + Red40 dye quencher + FluxOr dye) was added and the assay plates were incubated for 45 min at room temperature in the dark. […] A stimulation buffer was added to the plate and the second kinetic read (2 min) was obtained. The rate constant was calculated from the kinetic reads and normalized to the positive and negative DMSO controls.
For `O=C(COC(=O)c1ccc(F)cc1)Nc1ccc2c(c1)OCO2`, the activity change was -0.371% (inactive).
For `CCc1ccccc1NC(=O)CN1CCN(C(=O)c2cc(C3CC3)nn2-c2ccccc2)CC1`, the activity change was 4.86% (inactive).
With `N#CCSc1ccccc1NC(=O)CN1C(=O)NC(CCc2ccccc2)C1=O` (stereo not drawn) the activity change was -4.38% (inactive).
For `C[C@H]1CN(c2ccc(Br)cc2)C(=O)[C@@H]1CC(=O)Nc1ccc(Br)cc1`, the activity change was 1.02% (inactive).
With `Cc1cccc(C)c1OCC(O)CN1CCCCC1` (stereo not drawn) the activity change was -71.1% (active).
For `O=C(Oc1ccc(-c2nc(-c3ccccn3)no2)cc1)c1ccccc1`, the activity change was -11.6% (inactive).
In the case of `Cc1ccc2sc(N(CCN(C)C)C(=O)/C=C/c3cccs3)nc2c1C`, the activity change is reported as -101% (active).
`CC1(C)CN(CCc2ccccc2)C(=O)[C@H]1CC(=O)Nc1ccc(Br)cc1` was tested, and the activity change was -7.47% (inactive).
For `Cc1nc2nc[nH]n2c(=O)c1C/C=C/c1ccccc1`, the activity change was 1.17% (inactive).
With `O=C(NCc1ccccc1)C1CNCC(C(=O)NCc2ccccc2)C1` (stereo not drawn) the activity change was -19% (inactive).
For `CN(C)/C=C(/C(=O)c1ccc(Cl)cc1)S(=O)(=O)c1ccccc1`, the activity change was 0.0109% (inactive).
With `COc1ccc(CC(=O)Nc2c(C(N)=O)oc3ccccc23)cc1` the activity change was 26.6% (inactive).
In the case of `COc1ccc(-c2ccc(CN3C(CC(C)C)C(=O)N(Cc4cn(CC5CCCCC5)nn4)CCS3(=O)=O)cc2)cn1` (stereo not drawn), the activity change is reported as 16.3% (inactive).
With `CC(C)CC(=O)NC(=S)NCc1ccccc1` the activity change was -84.2% (active).
With `CCn1c(C)nc2c1C(=O)c1ccccc1C2=O` the activity change was -229% (active).
`O=C(CSc1nnc(-c2cnccn2)n1Cc1ccco1)c1ccc(Cl)c(Cl)c1` was tested, and the activity change was -187% (active).
`C=CCn1nc(C(=O)OCC)cc1-c1sc(NC(=O)c2ccccc2)nc1C` was tested, and the activity change was 41.9% (inactive).
With `Cc1csc(=O)n1CCC(=O)OCC(=O)Nc1ccc(N2CCOCC2)cc1` the activity change was -7.46% (inactive).
For `O=C(CN1C(=O)NC2(CCc3ccccc32)C1=O)NC1CCCCC1` (stereo not drawn), the activity change was 12.5% (inactive).
In the case of `Cc1c(C(=O)NNC(=O)c2ccncc2)oc2ccccc12`, the activity change is reported as -13.1% (inactive).
`CN(C)CCN(C(=O)CN1C(=O)c2ccccc2C1=O)c1nc2cc3c(cc2s1)OCCO3` was tested, and the activity change was 8.23% (inactive).
`CC1(C)CC(=O)C=C(c2ccc(COC(=O)c3cc(F)cc(F)c3)cc2)C1=O` was tested, and the activity change was -3.02% (inactive).
In the case of `O=C(NCC(c1cccs1)N1CCOCC1)c1cc(-c2ccccn2)nc2ccccc12` (stereo not drawn), the activity change is reported as 0.99% (inactive).
% is set by controls: 0 for no effect and ±100 for the full control effect.
